Assay outcomes: PubChem BioAssay, National Center for Advancing Translational Sciences (NCATS)
HepG2 viability – HepG2 cytotoxicity, counter-screen for TGF-b inhibitors; Potency, µM (highest dose often 46.1 µM), for the others: at the highest dose activity change, negative = cytotoxicity, hits mostly cytotoxic; HepG2 CAGA-GFP viability, ATP luminescence, 18 h; AID 588856; 410,000 compounds, 0.76% hits
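CellTiter-Glo luminescence gave cytotoxicity after 18 hours at 37 degrees C. The cells were HepG2 CAGA-GFP in 1% FBS DMEM, stimulated with 500 pg/mL TGF-beta after compound addition. %Activity was normalised to no-cell wells (complete cell-killing) and DMSO (no toxicity), and curves were fitted and classified.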
HT1080-NT tox – kills 2HG-producing HT-1080-NT fibrosarcoma cells | HT-1080-NT fibrosarcoma viability, CellTiter-Glo ATP luminescence, 48 h | Potency, µM (highest dose often 46.1 µM), without a hit: at the highest dose activity, negative = less viability, hits mostly cytotoxic | 360,000 compounds, 1.6% hits | AID 686970;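 note: NT is the 2HG producing partner of a matched IDH1 knockdown line; 0% = DMSO-treated cells and -100% = media-only wells without cells; nearly all actives have a fitted effect of over 55% in size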
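Read-out is CellTiter-Glo luminescence after 10 minutes at room temperature, following 48 hours' compound treatment of HT-1080-NT cells (750 cells/well, RPMI, 5% FBS, 37 degrees C).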
KB-V1 cytotox – kills drug-selected multidrug resistant KB-V1 cells; AID 1347076; KB-V1 MDR cells viability, CellTiter-Glo, 72 h; 400,000 compounds, 3.4% hits; Potency, µM (titrated, usually from 46.1 µM), usual class: cytotoxic; note: % is set by controls: 0 for no effect and ±100 for the full control effect; nearly all actives have a fitted effect of over 60% in size
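Potencies derive from concentration-effect curves fitted to normalized luminescence (CellTiter-Glo) of KB-V1 cells treated for 72 h at 37 degrees C in phenol-red-free DMEM containing 10% FBS.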
HT1080 IDH1KD tx – HT-1080 IDH1 knockdown cell toxicity (counter line); AID 686971; Potency, µM (series often up to 46.1 µM), inactives show top-dose activity, negative = toxicity, actives largely listed as cytotoxic; HT-1080 IDH1 knockdown viability, ATP luminescence, 48 h; 360,000 compounds, 2% hits;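 note: 0% = DMSO wells and -100% = cell-free medium wells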
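Knockdown cells (IDH1KD HT-1080) received compounds 2 h after plating at 750 cells/well and were kept 48 h at 37 °C in 5% FBS RPMI. A CellTiter-Glo luminescence read gave % activity for curve fitting.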
KB-3-1 cytotox – KB-3-1 parental cell cytotoxicity. KB-3-1 viability, CellTiter-Glo ATP luminescence, 72 h. Potency, µM (top dose mostly 46.1 µM), hits mostly cytotoxic. 400,000 compounds, 1.4% hits; note: % is set by controls: 0 for no effect and ±100 for the full control effect; nearly all actives have a fitted effect of over 60% in size
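Viability of parental KB-3-1 cells, measured by CellTiter-Glo luminescence, followed a 72 h incubation at 37 °C with pinned compounds in phenol-red-free DMEM containing 10% FBS.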
TGFb SMAD3 inh – inhibitors of TGF-b signaling; 410,000 compounds, 1.2% hits; HepG2 CAGA-GFP TGF-b/SMAD3 reporter, GFP fluorescence, 18 h; TGF-beta stimulated, 500 pg/mL final; Potency, µM (highest dose often 46.1 µM), inactives show at the highest dose activity, negative = inhibition, actives largely listed as inhibitors; note: % is set by controls: 0 for no effect and ±100 for the full control effect; nearly all actives have a fitted effect of over 65% in size
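Inhibition was scored as loss of TGF-beta-induced (500 pg/mL final, 18 hours, 37 degrees C) GFP in HEPG2 cells carrying a CAGA-GFP reporter, in DMEM with 1% FBS. Well GFP was summed per cell; Activity was normalised to unstimulated and stimulated DMSO wells, then concentration-response fitting.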
An asterisk follows results filed as active; i = inactive; ? = inconclusive; · = no result shown; ! = not confirmed by another sample. Compounds with a hit are over-represented: about 6.6% of the library has one in this group of screens. Calls come from the whole dose curve; as a rule, active = well fitted curve in the direction sought with a large enough effect; inconclusive = small, poorly fitted or top-dose-only effect, or another doubt; inactive = no such curve, though single readings can be large; an effect the other way counts as inactive or inconclusive. Potency is the fitted concentration of half-maximal effect.

SMILES | HepG2 viability | HT1080-NT tox | KB-V1 cytotox | HT1080 IDH1KD tx | KB-3-1 cytotox | TGFb SMAD3 inh
CCc1ccc2[nH]c(=O)c(CN(Cc3nnnn3C3CCCC3)C3CCCCC3)cc2c1 | -30.6% | -12.4% | i | ? | i | ?
COC(=O)c1cc2sccc2n1Cc1nc(-c2ccc(C)cc2)oc1C | -14.4% | · | i | · | i | -0.9%
O=[N+]([O-])c1ccccc1OCCCn1cnc2ccccc21 | 49.2% | -15.5% | 7.31µM* | -13.5% | i | 11.6%
CN(Cc1ccccc1)C(=O)c1[nH]cnc1C(=O)Nc1ccccc1F | -15.8% | 17.7% | i | 16.7% | i | -3.7%
NC(Cc1ccccc1)c1csc(Nc2ccc(C(=O)c3ccccc3)cc2)n1 (stereo not given) | -100.6% | ? | i | ? | ? | ?
N#Cc1ncc(Cl)c2ccccc12 | 15.8µM* | 15.2% | i | -0.5% | i | -15.8%
Fc1ccc(-c2n[nH]c(=S)n2Cc2ccccc2)cc1 | -10.3% | 11.9% | ? | 8.1% | i | -0.2%
O=C(Nc1cc(-c2nc3ncccc3o2)ccc1Cl)c1ccc([N+](=O)[O-])o1 | 4.5% | ? | ? | ? | 3.66µM* | ?
C/C(=N\NC(=O)Cc1ccc(Cl)cc1)c1ccc(F)cc1 | 0.3% | -4.3% | i | 2.6% | i | 29.2%
Cc1ccc(C2N=C(Nc3nc4ccccc4o3)NC3=C2C(=O)CC(C)(C)C3)cc1 (stereo not given) | 6.0% | · | i | · | i | 0.8%
CCCCN1CC(COCc2ccccc2)Oc2cccc(OCCN3C(=O)[C@@H]4[C@H](C3=O)C3C=C[C@H]4C3)c2S1(=O)=O (stereo not given in full) | -18.9% | ? | 14.6µM* | -29.9% | ? | -14.4%
CC(=O)N1N=C(c2ccccc2)OC1(C)CC(=O)Nc1ccccc1 (stereo not given) | -3.8% | -2.7% | ? | 6.0% | i | 7.0%
C/C(=N\NC(=O)c1ccc(Cl)c(Cl)c1)c1ccccn1 | -5.2% | ? | i | 1.84µM* | ? | ?
Cc1ccc(C(C)C)c(OCC(=O)NN=C2CCCC2)c1 | -6.6% | 0.3% | i | 0.2% | i | -17.7%
CC(=O)N(Cc1c(C)nn(-c2ccccc2)c1Cl)c1ccc(Cl)cc1 | -45.3% | -1.4% | ? | -9.9% | i | 2.3%
Cc1onc(-c2c(F)cccc2Cl)c1-c1nnc(-c2ccc(C(F)(F)F)cc2)o1 | -35.4% | -22.1% | ? | 25.9µM* | i | ?
C[C@H](NC(=O)c1ccco1)C(=O)N1CCN(c2ccc(C(F)(F)F)cn2)CC1 | -6.9% | 7.2% | i | -0.2% | i | -2.7%
O=C1Nc2ccc3c(c2C1=Cc1cc2c(cc1Br)OCO2)OCO3 | -18.6% | ? | ? | 2.2% | 5.17µM* | ?
CCOC(=O)N1CCN(CC(O)COCCC23CC4CC(CC(C4)C2)C3)CC1 (stereo not given) | -8.6% | -24.7% | i | -18.0% | i | 2.3%
COc1ccc(N2CCN(CC(=O)N3CCC(C)CC3)CC2)cc1 | 0.8% | -0.4% | 18.4µM* | 2.7% | i | -0.1%
Cc1ccc(-c2noc(CCCC(=O)N3CCOCC3)n2)cc1 | -20.8% | -1.2% | i | 1.8% | i | 2.3%
O=C(OC(C(=O)N1CCOCC1)c1ccccc1)c1c2c(nc3ccccc13)CCCC2 (stereo not given) | 4.7% | · | i | · | i | 10.3%
Fc1ccc(/C=C2\CCCC3=C2Nc2ncnn2C3c2ccc(F)cc2)cc1 (stereo not given) | -98.4% | 7.31µM* | ? | 6.51µM* | 20.6µM* | ?
O=C(CNS(=O)(=O)c1ccc(Br)s1)N1CCN(c2ncccn2)CC1 | 16.0% | 3.8% | 20.6µM* | 26.6% | i | 5.4%
O=C(/C=C/c1cccs1)Nc1cccc([S+](=O)([O-])Nc2ccccc2F)c1 | · | · | i | · | i | ·
SMILES | HepG2 viability | HT1080-NT tox | KB-V1 cytotox | HT1080 IDH1KD tx | KB-3-1 cytotox | TGFb SMAD3 inh
O=C(Nc1ccc(N2CCCC2)c(Cl)c1)c1ccco1 | -34.1% | 0.0% | ? | -17.3% | i | 10.7%
O=C(CSc1nnc(CNC(=O)C23CC4CC(CC(C4)C2)C3)n1-c1ccc(F)cc1)Nc1ccc(F)cc1 | -15.0% | -15.6% | ? | -23.7% | i | ?
Cc1ccc(OCC(=O)OCc2cc(=O)n3nc(-c4cccs4)sc3n2)cc1C | 4.9% | · | i | · | i | ?
CCSC1=NC(C)(C)C=C(/C=C/c2ccc(Cl)cc2Cl)N1 | -38.2% | 16.4µM* | ? | ? | i | ?
Cc1cccc(COC[C@H](Cc2ccccc2)N2CCN(C(=O)c3ccc(Cl)c(Cl)c3)CCC2=O)c1 | · | ? | i | 16.4µM* | ? | ·
COCCCNCCOc1ccc(C(C)(C)c2ccccc2)cc1 | -40.1% | ? | i | ? | i | ?
CCCc1n[nH]c2c1/C(=N/O)CC(c1ccccc1)C2 (stereo not given) | -34.7% | -13.6% | ? | -18.9% | 25.9µM* | -6.7%
COc1ccc(N2CCN(C(=O)CN(CCc3ccccc3)S(C)(=O)=O)CC2)cc1 | 4.7% | 4.7% | ? | -6.1% | i | 5.6%
c1cc(SC2CCCCC2)cc(-c2nc3cnccn3c2NC2CCCCC2)c1 | 15.8µM* | ? | ? | ? | ? | -16.6%
COc1ccccc1CNC(=O)c1cc(S(=O)(=O)N2CCCCCC2)cn1C | -21.9% | · | i | · | i | 0.0%
N#Cc1c(N2CCN(C(=O)c3ccccc3)CC2)nc(-c2ccccc2)c2c1CCCC2 | -4.1% | ? | ? | ? | ? | ?
C[C@@]12C(=O)Nc3ccccc3C(=O)N1[C@H]1c3cc(Cl)ccc3OC[C@@H]1[C@@H]2c1ccccc1 | -14.3% | ? | ? | 18.4µM* | ? | -15.4%
CCCC(=O)NC(c1ccc(C)cc1)c1ccc2cccnc2c1O (stereo not given) | -18.4% | ? | 3.66µM* | ? | ? | ?
CCOC(=O)c1cc2c(=Cc3ccc(N(C)C)cc3)c3ccccc3n2[n+]1C | -39.1% | ? | ? | 8.2µM* | 2.06µM* | ?
CCSS(=O)(=O)c1cccc2cccnc12 | -147.1% | 32.6µM* | i | ? | i | ?
